Assay outcomes from PubChem BioAssay.
Shown are actives, neighbours in structure and some others; about 3.5% of the full set was active somewhere.
Bead autofluor = counter-screen for toxin protease inhibitors: compound fluorescence. compound autofluorescence counterscreen, microsphere flow cytometry; stronger effect = higher value. fluorescence intensity (test concentration not listed). 360,000 compounds, 3.1% hits. AID 624483; in the data active = fluorescence intensity above about 16000; inconclusive = no clear call, values can overlap the other calls
BoNT A protease = blocks Botulinum neurotoxin A light chain protease; inhibition, % at 10 µM; AID 588499; 360,000 compounds, 0.17% hits; multiplex microsphere protease substrate cleavage, flow cytometry
BoNT F protease = blocks Botulinum neurotoxin F light chain protease. Multiplex microsphere protease cleavage assay, flow cytometry. 360,000 compounds, 0.22% hits. inhibition, % at 10 µM; in the data active = inhibition above about 35%, passing the limit was not always enough; inconclusive = no clear call, values can overlap the other calls
Anthrax LF inh2 = inhibitors of Bacillus anthracis lethal factor protease | multiplex microsphere protease cleavage assay, LF | inhibition, % at 10 µM | 360,000 compounds, 0.12% hits
Target sequence (P15917 whole entry, looked up): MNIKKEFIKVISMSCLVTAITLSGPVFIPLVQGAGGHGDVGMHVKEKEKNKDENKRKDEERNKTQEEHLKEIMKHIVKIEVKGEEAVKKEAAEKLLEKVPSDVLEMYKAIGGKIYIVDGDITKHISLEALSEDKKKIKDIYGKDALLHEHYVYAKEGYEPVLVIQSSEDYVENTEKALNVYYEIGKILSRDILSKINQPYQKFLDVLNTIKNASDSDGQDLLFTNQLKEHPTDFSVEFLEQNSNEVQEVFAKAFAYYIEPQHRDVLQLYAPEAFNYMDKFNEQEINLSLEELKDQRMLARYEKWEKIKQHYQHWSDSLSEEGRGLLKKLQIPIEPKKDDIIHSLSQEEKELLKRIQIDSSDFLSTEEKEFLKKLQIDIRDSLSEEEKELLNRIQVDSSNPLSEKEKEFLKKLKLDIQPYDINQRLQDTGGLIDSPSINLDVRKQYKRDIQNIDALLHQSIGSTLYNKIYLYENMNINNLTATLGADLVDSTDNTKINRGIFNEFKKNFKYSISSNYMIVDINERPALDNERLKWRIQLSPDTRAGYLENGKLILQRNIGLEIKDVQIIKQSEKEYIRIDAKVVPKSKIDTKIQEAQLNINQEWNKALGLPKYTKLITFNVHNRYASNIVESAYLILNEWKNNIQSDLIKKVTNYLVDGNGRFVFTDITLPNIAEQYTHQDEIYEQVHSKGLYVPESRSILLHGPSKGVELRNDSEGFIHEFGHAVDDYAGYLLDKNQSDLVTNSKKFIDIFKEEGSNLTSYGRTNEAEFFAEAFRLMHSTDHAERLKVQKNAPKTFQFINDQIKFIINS
BoNT-A LC CP1 = blocks botulinum neurotoxin A light chain protease; shares compounds with BoNT F protease; multiplex microsphere protease assay, flow cytometry; inhibition, % at 10 µM; 720 compounds, 3% hits; in the data active = inhibition above about 32%
BoNT-F LC CP1 = BoNT/F light chain protease inhibition; multiplex microsphere protease cleavage assay, flow cytometry; shares compounds with BoNT F protease; 720 tested, under 10 active; AID 602140; inhibition, % at 10 µM; call rule not given here
Anthrax LF CP1 = blocks anthrax lethal factor protease; multiplex microsphere protease cleavage assay, LF; inhibition, % at 10 µM; 720 tested, under 10 active; shares compounds with BoNT F protease; call rule not given here
A number is an active result; n = inactive; u = inconclusive; x = no result given. Rule as the data show it, unless noted: active = inhibition above about 30%; inconclusive = no clear call, values can overlap the other calls; inactive = below that.

SMILES | Bead autofluor | BoNT A protease | BoNT F protease | Anthrax LF inh2 | BoNT-A LC CP1 | BoNT-F LC CP1 | Anthrax LF CP1
CN(C)C(CNc1ncnc2sccc12)c1cccs1 (stereo not drawn) | n | n | n | n | x | x | x
COc1ccc(C(=O)Nc2cccc(C(=O)Nc3cc(C)ccn3)c2)cc1 | n | n | n | n | x | x | x
O=C(c1nn2c(C(F)(F)F)cc(-c3cccs3)nc2c1Br)N1CCCc2ccccc21 | n | 46.7 | n | n | n | n | n
Cc1cc(C)c(COc2ccc(/C=N/n3c(C)n[nH]c3=S)cc2)c(C)c1 | n | n | n | n | x | x | x
Cc1c(C(=O)Nc2ccccc2[N+](=O)[O-])csc1-c1ccccc1 | n | n | 39.3 | n | n | n | n
O=S(=O)(NCc1cccs1)c1ccccc1Cl | n | n | n | n | x | x | x
CC(NC(=O)/C(=C/c1cccc([N+](=O)[O-])c1)NC(=O)c1ccco1)C(=O)O (stereo not drawn) | n | n | n | n | x | x | x
O=C(O)CC1(CC(=O)Nc2ccc(C(F)(F)F)cc2)CCCC1 | n | n | 39.8 | n | n | n | n
Cc1ccc(S(=O)(=O)NC2CC2)cc1 | n | n | n | n | x | x | x
Cc1ccc(NC(=O)COC(=O)c2ccco2)cc1S(=O)(=O)N1CCCCC1 | n | n | n | n | x | x | x
N=c1sc2ccccc2n1-c1ccccc1 | n | 32.3 | n | n | n | n | n
COc1ccc(NC(=O)C[C@H]2C(=O)N(C3CCCCC3)C[C@@H]2CSC)cc1 | n | n | n | n | x | x | x
Cc1ccc(OCCCC(=O)Nc2ccc(S(N)(=O)=O)cc2)cc1 | n | n | 40.9 | n | n | n | n
O=C(NCCC1CCCC1)c1cccs1 | n | u | u | 31.2 | n | n | n
CC(C)Oc1ccc(/C=N/NC(=O)c2nnn(-c3nonc3N)c2CN(C)c2ccccc2)cc1 | n | n | n | n | x | x | x
O=C(CCS(=O)(=O)c1ccc(Cl)cc1)Nc1nc(-c2cccnc2)cs1 | n | 51.4 | n | n | n | n | n
CSc1nc(Oc2ccc(F)cc2F)cc(C(F)(F)F)n1 | n | n | 41.4 | n | n | n | n
O=S(=O)(c1cccc(C(F)(F)F)c1)N1CCC(CO)(CCCc2ccccc2)CC1 | n | n | n | 49.0 | n | n | n
O=C(NCc1ccco1)C1Cc2c(-c3cccc(F)c3)ccnc2O1 (stereo not drawn) | n | n | n | n | x | x | x
Cc1cccc(C(C)C)c1NC(=O)C1CN(S(=O)(=O)c2ccccc2)CCN1S(=O)(=O)c1ccccc1 (stereo not drawn) | n | 38.4 | n | 37.3 | n | n | n
Cc1nc2cc(F)ccc2n1C1CCN(Cc2nnnn2CCc2ccccc2)CC1 | n | n | 42.1 | n | n | n | n
CCn1c(CCNC(=O)c2ccc(OC)c(OC)c2)nc2ccccc21 | n | n | 39.8 | n | n | n | n
C=CCc1ccccc1OCC(=O)NNC(=S)NCc1ccccc1 | n | n | n | n | x | x | x
COCCN1C(=O)N(c2cccc(C)c2)C(=O)C1CC(=O)Nc1ccc(OC)cc1 (stereo not drawn) | n | n | 37.2 | n | n | n | n
CCOc1cc(CNCCc2ccccc2F)ccc1OC | n | n | 83.3 | n | n | n | n
SMILES | Bead autofluor | BoNT A protease | BoNT F protease | Anthrax LF inh2 | BoNT-A LC CP1 | BoNT-F LC CP1 | Anthrax LF CP1
Cn1cnnc1SCC(=O)Nc1ccc(S(N)(=O)=O)cc1 | n | n | 37.4 | 33.8 | n | n | n
Cc1cc(C)nc(NS(=O)(=O)c2ccc(NC(=O)c3ccc4c(c3)OCCO4)cc2)n1 | n | n | 36 | n | n | n | n
COc1ccc(N(C(=O)c2snc(C(N)=O)c2N)C(C(=O)NCC2CCCO2)c2ccc3ncccc3c2)cc1OC (stereo not drawn) | n | n | 38.4 | n | n | n | n
CNS(=O)(=O)c1cccc(C(=O)OCC(=O)Nc2nc(OC)cc(OC)n2)c1 | n | n | n | n | x | x | x
CC(=O)Nc1ccc(SCC(=O)NC(=O)c2ccc(S(=O)(=O)N(C)C)cc2)cc1 | n | n | n | n | x | x | x
O=C1c2ccccc2C(=O)N1CCn1ccnc1 | n | n | 40.7 | n | n | n | n
O=C(O)c1ccc(S(=O)(=O)c2ccc3c(c2)C(=O)N(c2ccc(Br)cc2)C3=O)cc1 | n | n | n | n | x | x | x
CSc1ccc(C(=O)C2CCCN(CCCn3cccn3)C2)cc1 (stereo not drawn) | n | n | 37.2 | n | n | n | n
O=C1c2ccccc2C(=O)N1CCCn1ccnc1 | n | n | u | n | x | x | x
O=C(Cn1ccc2ccccc2c1=O)Nc1ccc2c(c1)OCO2 | n | n | n | n | x | x | x
CN1CCN(C(=O)c2cccc(-c3ccc4nccn4c3)c2)CC1 | n | n | n | n | x | x | x
COc1cccc(Oc2coc3cc(OC(=O)N4CCOCC4)ccc3c2=O)c1 | n | n | n | n | x | x | x
O=C(O)CSc1nnc(-c2ccc(Cl)cc2)n1-c1ccccc1 | n | n | 35.7 | n | n | n | n
CSc1ccc(CN(C)CC(=O)NCCc2ccccc2)cc1 | n | n | 39.5 | n | n | n | n
CCOC(=O)C1(C)CCCN1C(=O)c1ccccc1F (stereo not drawn) | n | n | n | n | x | x | x
Cc1c(C(=O)NCc2cccc(C(F)(F)F)c2)sc(=O)n1Cc1ccc(C(=O)N(C)C)cc1 | n | n | n | n | x | x | x
CCNc1nc(NCC)n2c(SCC(=O)Nc3ccc(C)c(C)c3)nnc2n1 | u | n | 36.8 | n | n | n | n
O=C(C1=C[C@H](c2coc3ccccc3c2=O)C[C@H](OCCCCO)O1)N1CCN(Cc2ccc3c(c2)OCO3)CC1 | n | n | n | n | x | x | x
CCOC(=O)c1cnn(CCOC(=O)C(C)(C)C)c1NC(=O)C(C)(C)C | n | 36 | 43 | n | n | n | n
C/C(=N\NC(=O)c1cc2ccccc2cc1O)c1ccc(C)o1 | n | n | n | n | x | x | x
CC1(C)CC2CC(C)(CN2S(=O)(=O)c2ccc(F)cc2F)C1 (stereo not drawn) | n | n | n | n | x | x | x
Clc1ccc(N2O[C@H]3C=C[C@@H]2C3)nc1 | n | n | n | n | x | x | x
COc1ccc(OC)c(CN2CCN(C(=O)CCNC(=O)c3ccc(Br)cc3)CC2)c1 | u | 33.7 | n | n | n | n | n
CCOc1ccc2nc3cc(NCc4ccc(OC)cc4)ccc3c(N)c2c1 | n | 69.9 | n | n | 33.3 | n | n
c1csc(-c2nc3nc4ccccc4nc3n2Cc2ccc3c(c2)OCO3)c1 | n | 50.9 | n | 34.4 | n | n | n
SMILES | Bead autofluor | BoNT A protease | BoNT F protease | Anthrax LF inh2 | BoNT-A LC CP1 | BoNT-F LC CP1 | Anthrax LF CP1
Cc1cc(=O)oc2cc(OCC3CC(c4ccccc4)=NO3)ccc12 (stereo not drawn) | n | n | n | n | x | x | x
O=C(CSc1ccc2nnc(-c3ccc(F)cc3)n2n1)NCC1CCCO1 (stereo not drawn) | n | u | n | n | x | x | x
COc1cccc(OCCNC(=O)c2cc(OC)c(OC)c(OC)c2)c1 | n | n | 40.0 | n | n | n | n
Oc1[nH]c(N=C2N=c3ccccc3=N2)c2ccccc12 | n | n | 111.4 | n | n | 32.5 | n
OCCN1CCN(CC(O)C(F)(F)F)CC1 (stereo not drawn) | n | n | n | n | x | x | x
CS(=O)(=O)N1N=C(c2ccccc2)CC1c1ccc2c(c1)OCO2 (stereo not drawn) | 19512 | 70.4 | n | n | 49.5 | x | n
CCNC(=O)CC1C(=O)N(c2ccc(C)cc2)C(=O)N1CCOC (stereo not drawn) | n | n | 35.5 | n | n | n | n
